# Article PMC7862700, “An all-to-all approach to the identification of sequence-specific readers for epigenetic DNA modifications on cytosine”
# Key:
# Assay in all cases: DAPPL (digital affinity profiling via proximity ligation, sequencing); 10 mM Tris-HCl pH 7.5, 50 mM NaCl, 1 mM DTT, 4% glycerol, room temperature, 30 min; GST-TFs on glutathione beads, 16-mer random dsDNA library, 0.1% formaldehyde crosslink after washing; high values mean tight binding
# FLI1 = biological target: T1, FLI1 (Homo sapiens, UniProt Q01543 1-452); details: protein: recombinant; tags: N-terminal GST; dsDNA, one strand shown
# T1 sequence: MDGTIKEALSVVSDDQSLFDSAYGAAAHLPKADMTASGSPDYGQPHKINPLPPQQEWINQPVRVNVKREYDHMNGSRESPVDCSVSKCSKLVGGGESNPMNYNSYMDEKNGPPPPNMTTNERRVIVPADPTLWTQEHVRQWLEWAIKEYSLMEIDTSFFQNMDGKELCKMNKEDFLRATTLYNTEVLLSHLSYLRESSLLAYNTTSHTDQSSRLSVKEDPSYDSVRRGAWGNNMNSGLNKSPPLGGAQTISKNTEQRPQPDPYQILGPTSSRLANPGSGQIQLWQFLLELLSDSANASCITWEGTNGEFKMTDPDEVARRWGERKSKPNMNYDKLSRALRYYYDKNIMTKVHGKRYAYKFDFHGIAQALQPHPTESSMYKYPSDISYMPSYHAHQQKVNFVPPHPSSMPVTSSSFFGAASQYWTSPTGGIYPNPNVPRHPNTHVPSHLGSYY
# Method in brief: (§1)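 Pools of DNA-barcoded human transcription factors, expressed in yeast as GST fusions on glutathione beads and combined with a tag-only sample, were incubated with 200 nmole of a 16-mer random double-stranded DNA library. Incubation took 30 min at room temperature in Tris/NaCl/DTT/glycerol buffer and was followed by washing, 0.1% formaldehyde crosslinking, proximity ligation (BsaI/T4 ligase, 1 h, 37 °C), PCR amplification and sequencing on an Illumina NextSeq500. Binding signal is the ratio of a hexamer's read frequency for a factor to its frequency for the tag-only sample.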
# ELK1 = biological target: T2, ELK1 (Homo sapiens, UniProt P19419 1-428); details: protein: recombinant; tags: N-terminal GST; dsDNA, one strand shown
# T2 sequence: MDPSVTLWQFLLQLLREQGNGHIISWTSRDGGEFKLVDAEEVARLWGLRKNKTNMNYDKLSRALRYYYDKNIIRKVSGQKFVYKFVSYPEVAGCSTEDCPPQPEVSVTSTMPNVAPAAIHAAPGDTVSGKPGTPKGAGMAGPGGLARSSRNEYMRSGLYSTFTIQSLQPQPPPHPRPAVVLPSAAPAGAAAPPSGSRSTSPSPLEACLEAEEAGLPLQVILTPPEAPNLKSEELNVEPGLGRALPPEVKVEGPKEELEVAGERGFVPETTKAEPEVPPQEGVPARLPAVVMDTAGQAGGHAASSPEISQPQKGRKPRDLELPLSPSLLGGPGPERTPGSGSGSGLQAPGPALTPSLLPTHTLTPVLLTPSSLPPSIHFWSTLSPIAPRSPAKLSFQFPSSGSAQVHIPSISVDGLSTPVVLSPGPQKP
# Method in brief: as §1
# GABPA = biological target: T3, GABPA (Homo sapiens, UniProt Q06546 1-454); details: protein: recombinant; tags: N-terminal GST; dsDNA, one strand shown
# T3 sequence: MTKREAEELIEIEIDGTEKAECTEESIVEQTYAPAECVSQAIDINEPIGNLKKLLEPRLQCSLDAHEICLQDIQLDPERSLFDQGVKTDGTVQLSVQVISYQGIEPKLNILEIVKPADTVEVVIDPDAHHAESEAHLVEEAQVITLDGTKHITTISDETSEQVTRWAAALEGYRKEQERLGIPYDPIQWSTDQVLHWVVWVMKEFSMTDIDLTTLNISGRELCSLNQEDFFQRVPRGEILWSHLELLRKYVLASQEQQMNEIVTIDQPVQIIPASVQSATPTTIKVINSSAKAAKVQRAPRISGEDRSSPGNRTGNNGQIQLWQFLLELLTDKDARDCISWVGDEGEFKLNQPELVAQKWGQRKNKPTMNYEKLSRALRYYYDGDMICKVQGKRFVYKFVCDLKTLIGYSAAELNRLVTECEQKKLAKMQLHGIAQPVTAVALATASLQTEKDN
# Method in brief: as §1
# ERG = biological target: T4, ERG (Homo sapiens, UniProt P11308 1-479); details: protein: recombinant; tags: N-terminal GST; dsDNA, one strand shown
# T4 sequence: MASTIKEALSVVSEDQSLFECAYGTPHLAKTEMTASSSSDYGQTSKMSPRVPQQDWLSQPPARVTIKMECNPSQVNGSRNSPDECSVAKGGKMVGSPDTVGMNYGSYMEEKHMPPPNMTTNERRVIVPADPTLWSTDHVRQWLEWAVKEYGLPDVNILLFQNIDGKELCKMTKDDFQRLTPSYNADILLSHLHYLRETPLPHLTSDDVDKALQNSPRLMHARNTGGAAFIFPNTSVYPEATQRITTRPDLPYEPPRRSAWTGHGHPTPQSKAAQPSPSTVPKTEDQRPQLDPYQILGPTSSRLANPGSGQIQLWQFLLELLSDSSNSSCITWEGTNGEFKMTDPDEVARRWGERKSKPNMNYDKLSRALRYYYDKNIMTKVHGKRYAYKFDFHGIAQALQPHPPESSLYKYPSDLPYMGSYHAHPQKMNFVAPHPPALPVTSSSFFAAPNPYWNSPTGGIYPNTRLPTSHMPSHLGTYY
# Method in brief: as §1
# ELF1 = ELF1 (Homo sapiens, UniProt P32519 1-619); details: protein: recombinant; tags: N-terminal GST; dsDNA, one strand shown
# ELF1, sequence (P32519 whole entry): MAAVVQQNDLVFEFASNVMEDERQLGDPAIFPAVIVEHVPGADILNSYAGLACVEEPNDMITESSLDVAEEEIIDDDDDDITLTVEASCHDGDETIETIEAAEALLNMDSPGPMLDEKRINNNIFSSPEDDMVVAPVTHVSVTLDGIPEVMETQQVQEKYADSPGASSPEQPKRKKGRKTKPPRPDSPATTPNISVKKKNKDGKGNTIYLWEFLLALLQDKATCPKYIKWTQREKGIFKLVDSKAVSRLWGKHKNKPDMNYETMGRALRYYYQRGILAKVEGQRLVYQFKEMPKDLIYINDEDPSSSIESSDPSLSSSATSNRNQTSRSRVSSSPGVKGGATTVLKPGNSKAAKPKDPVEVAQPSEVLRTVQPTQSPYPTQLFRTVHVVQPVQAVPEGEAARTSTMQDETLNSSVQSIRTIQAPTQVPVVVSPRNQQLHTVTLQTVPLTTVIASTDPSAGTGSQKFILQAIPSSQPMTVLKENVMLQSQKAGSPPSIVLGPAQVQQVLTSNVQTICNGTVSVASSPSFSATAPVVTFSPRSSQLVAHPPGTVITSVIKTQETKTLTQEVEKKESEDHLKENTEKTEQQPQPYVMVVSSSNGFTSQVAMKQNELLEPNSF
# Method in brief: as §1
# EHF = biological target: T5, EHF (Homo sapiens, UniProt Q9NZC4 1-300); details: protein: recombinant; tags: N-terminal GST; dsDNA, one strand shown
# T5 sequence: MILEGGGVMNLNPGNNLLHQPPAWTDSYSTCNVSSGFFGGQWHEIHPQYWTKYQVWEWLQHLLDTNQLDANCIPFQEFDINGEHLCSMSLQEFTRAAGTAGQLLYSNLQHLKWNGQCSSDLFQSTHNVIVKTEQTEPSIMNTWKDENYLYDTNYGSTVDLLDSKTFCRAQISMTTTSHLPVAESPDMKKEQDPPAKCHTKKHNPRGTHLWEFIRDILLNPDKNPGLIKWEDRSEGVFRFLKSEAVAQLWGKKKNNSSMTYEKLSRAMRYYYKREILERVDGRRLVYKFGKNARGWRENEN
# Method in brief: as §1
# SPI1 = SPI1 (Homo sapiens, UniProt P17947 1-270); details: protein: recombinant; tags: N-terminal GST; dsDNA, one strand shown
# Method in brief: as §1
# SPIB = SPIB (Homo sapiens, UniProt Q01892 1-262); details: protein: recombinant; tags: N-terminal GST; dsDNA, one strand shown
# SPIB, sequence (Q01892 whole entry): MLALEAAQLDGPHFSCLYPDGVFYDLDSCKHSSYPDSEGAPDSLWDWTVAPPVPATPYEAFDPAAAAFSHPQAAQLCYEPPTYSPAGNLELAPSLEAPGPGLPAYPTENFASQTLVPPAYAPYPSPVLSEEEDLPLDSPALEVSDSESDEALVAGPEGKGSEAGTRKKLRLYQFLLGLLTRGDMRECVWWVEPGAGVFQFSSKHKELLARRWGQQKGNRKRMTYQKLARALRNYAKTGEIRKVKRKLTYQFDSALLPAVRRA
# Method in brief: as §1
# ELK3 = biological target: T6, ELK3 (Homo sapiens, UniProt P41970 1-407); details: protein: recombinant; tags: N-terminal GST; dsDNA, one strand shown
# T6 sequence: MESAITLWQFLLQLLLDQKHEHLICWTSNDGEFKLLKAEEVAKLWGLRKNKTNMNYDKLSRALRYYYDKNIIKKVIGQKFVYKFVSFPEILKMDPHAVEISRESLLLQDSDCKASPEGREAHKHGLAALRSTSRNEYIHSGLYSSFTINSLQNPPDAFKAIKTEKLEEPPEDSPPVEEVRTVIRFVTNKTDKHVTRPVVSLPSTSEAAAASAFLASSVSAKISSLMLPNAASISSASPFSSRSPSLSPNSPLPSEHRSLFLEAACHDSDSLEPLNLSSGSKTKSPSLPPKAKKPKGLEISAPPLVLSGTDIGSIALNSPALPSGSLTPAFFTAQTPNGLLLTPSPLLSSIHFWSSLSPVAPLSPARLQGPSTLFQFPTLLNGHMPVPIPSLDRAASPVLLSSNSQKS
# Method in brief: as §1
# FEV = biological target: T7, FEV (Homo sapiens, UniProt Q99581 1-238); details: protein: recombinant; tags: N-terminal GST; dsDNA, one strand shown
# T7 sequence: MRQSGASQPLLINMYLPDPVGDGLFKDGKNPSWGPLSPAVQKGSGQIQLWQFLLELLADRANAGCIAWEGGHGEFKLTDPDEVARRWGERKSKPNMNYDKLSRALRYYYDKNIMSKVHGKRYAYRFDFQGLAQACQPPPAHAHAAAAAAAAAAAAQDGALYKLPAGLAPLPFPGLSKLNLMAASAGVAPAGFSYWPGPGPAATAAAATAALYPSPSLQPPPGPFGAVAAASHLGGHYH
# Method in brief: as §1
# ETV5 = ETV5 (Homo sapiens, UniProt P41161 1-510); details: protein: recombinant; tags: N-terminal GST; dsDNA, one strand shown
# ETV5, sequence (P41161 whole entry): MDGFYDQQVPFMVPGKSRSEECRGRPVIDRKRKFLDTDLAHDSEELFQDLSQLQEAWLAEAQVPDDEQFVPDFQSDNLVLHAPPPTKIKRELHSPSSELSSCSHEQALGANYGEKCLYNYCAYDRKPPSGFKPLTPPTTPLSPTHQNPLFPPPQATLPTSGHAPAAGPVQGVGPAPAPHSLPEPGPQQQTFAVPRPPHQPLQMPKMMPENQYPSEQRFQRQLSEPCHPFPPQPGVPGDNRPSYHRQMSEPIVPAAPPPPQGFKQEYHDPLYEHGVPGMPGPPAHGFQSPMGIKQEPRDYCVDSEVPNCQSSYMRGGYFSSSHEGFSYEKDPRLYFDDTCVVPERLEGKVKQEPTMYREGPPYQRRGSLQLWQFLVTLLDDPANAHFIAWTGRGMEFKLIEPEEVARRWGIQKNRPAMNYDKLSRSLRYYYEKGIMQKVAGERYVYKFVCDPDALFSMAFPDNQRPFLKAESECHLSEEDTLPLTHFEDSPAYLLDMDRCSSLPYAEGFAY
# Method in brief: as §1
# HSF1 = HSF1 (Homo sapiens, UniProt Q00613 1-529); details: protein: recombinant; tags: N-terminal GST; chain copies: 3; dsDNA, one strand shown
# HSF1, sequence (Q00613 whole entry): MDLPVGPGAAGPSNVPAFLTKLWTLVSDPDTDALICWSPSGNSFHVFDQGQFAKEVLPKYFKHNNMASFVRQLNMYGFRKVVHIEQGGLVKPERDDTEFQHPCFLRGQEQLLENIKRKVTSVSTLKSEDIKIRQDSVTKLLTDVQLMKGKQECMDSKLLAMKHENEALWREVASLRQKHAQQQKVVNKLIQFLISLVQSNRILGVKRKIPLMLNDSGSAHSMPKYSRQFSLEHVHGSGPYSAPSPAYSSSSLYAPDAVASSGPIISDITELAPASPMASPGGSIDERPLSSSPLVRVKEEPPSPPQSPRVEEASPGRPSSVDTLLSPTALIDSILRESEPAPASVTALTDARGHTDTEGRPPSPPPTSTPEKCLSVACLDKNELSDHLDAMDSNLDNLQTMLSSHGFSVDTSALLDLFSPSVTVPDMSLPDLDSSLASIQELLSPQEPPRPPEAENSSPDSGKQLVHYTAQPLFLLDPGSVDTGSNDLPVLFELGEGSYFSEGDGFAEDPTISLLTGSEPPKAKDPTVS
# Method in brief: as §1
# SPIC = biological target: T8, SPIC (Homo sapiens, UniProt Q8N5J4 1-248); details: protein: recombinant; tags: N-terminal GST; dsDNA, one strand shown
# T8 sequence: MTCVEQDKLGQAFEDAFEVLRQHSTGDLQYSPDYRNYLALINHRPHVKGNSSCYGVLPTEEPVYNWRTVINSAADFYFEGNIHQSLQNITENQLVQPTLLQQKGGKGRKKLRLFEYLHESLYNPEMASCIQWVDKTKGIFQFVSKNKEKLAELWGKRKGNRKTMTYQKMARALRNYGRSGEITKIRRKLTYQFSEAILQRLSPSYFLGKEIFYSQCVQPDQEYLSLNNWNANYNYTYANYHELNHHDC
# Method in brief: as §1
# ELF4 = ELF4 (Homo sapiens, UniProt Q99607 1-663); details: protein: recombinant; tags: N-terminal GST; dsDNA, one strand shown
# ELF4, sequence (Q99607 whole entry): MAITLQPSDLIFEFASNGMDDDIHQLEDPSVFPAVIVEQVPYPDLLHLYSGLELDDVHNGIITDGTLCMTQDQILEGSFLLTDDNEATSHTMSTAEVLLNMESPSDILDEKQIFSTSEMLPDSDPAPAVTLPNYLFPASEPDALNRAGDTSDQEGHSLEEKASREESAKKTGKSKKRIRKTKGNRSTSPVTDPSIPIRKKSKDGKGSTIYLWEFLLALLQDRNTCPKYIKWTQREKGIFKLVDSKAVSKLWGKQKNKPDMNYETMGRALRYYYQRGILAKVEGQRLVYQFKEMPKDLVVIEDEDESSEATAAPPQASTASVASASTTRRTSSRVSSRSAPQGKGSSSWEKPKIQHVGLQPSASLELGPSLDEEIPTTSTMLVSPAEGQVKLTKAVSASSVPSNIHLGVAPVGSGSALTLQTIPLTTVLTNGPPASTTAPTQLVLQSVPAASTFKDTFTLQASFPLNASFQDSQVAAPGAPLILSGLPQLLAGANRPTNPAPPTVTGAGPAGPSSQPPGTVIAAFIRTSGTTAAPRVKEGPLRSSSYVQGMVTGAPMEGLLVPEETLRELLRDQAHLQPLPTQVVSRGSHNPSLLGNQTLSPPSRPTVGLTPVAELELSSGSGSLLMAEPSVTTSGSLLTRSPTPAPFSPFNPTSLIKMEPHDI
# Method in brief: as §1
# ELK4 = biological target: T9, ELK4 (Homo sapiens, UniProt P28324-2 1-405); details: protein: recombinant; tags: N-terminal GST; dsDNA, one strand shown
# T9 sequence: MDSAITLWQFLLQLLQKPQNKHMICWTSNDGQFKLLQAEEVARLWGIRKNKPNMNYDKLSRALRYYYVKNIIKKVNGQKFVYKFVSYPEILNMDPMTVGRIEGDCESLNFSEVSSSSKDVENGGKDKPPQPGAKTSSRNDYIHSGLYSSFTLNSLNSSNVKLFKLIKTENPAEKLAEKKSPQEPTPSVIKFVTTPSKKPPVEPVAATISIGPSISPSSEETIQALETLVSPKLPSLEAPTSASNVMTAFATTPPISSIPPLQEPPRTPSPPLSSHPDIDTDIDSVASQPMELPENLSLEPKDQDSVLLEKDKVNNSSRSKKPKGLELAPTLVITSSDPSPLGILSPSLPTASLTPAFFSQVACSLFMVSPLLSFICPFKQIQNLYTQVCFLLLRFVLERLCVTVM
# Method in brief: as §1
# ETV2 = biological target: T10, ETV2 (Homo sapiens, UniProt O00321 1-342); details: protein: recombinant; tags: N-terminal GST; dsDNA, one strand shown
# T10 sequence: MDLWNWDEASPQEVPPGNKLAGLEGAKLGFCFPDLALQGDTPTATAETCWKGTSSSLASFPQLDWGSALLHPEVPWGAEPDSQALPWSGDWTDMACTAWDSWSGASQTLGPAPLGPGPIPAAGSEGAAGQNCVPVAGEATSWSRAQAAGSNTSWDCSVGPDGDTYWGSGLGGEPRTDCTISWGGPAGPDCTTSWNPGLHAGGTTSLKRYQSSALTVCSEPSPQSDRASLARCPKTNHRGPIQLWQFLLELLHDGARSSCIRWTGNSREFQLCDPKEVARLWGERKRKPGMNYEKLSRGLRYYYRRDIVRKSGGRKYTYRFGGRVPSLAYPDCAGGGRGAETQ
# Method in brief: as §1
# ELF3 = biological target: T11, ELF3 (Homo sapiens, UniProt P78545 1-371); details: protein: recombinant; tags: N-terminal GST; dsDNA, one strand shown
# T11 sequence: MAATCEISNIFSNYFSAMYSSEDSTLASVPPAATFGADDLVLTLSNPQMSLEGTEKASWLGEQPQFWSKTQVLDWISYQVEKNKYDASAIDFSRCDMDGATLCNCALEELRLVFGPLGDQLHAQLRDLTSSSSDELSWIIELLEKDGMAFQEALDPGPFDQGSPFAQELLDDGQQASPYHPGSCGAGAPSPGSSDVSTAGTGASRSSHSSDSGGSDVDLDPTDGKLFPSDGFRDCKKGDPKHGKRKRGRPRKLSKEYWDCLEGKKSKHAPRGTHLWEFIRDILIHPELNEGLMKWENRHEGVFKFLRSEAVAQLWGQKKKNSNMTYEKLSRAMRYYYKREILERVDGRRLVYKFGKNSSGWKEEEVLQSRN
# Method in brief: as §1
# CRX = CRX (Homo sapiens, UniProt O43186 1-299); details: protein: recombinant; tags: N-terminal GST; dsDNA, one strand shown
# CRX, sequence (O43186 whole entry): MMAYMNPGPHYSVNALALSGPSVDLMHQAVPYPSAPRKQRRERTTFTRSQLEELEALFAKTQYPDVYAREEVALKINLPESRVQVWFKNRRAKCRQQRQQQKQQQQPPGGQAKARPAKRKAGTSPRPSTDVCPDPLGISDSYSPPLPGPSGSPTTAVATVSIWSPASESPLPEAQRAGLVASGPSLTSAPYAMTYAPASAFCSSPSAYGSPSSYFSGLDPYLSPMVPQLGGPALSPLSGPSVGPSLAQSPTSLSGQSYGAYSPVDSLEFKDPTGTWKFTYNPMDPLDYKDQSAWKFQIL
# Method in brief: as §1
# ETV1 = ETV1 (Homo sapiens, UniProt P50549 1-477); details: protein: recombinant; tags: N-terminal GST; dsDNA, one strand shown
# ETV1, sequence (P50549 whole entry): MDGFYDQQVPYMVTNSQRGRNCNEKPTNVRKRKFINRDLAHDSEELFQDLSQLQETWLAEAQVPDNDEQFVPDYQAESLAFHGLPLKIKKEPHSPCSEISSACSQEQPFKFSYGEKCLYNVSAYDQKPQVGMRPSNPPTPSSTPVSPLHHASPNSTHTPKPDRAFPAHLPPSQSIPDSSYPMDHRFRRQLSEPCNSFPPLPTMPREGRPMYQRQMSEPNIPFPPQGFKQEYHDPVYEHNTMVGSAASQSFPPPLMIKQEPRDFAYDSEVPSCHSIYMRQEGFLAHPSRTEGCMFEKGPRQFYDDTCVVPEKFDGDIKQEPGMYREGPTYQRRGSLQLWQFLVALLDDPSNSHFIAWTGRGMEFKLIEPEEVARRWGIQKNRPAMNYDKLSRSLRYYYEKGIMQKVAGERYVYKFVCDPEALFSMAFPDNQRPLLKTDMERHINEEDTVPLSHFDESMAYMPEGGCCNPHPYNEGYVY
# Method in brief: as §1
sequence,measurement,setting,value
TAAATT,binding signal,FLI1,"1.26 fold enrichment (6-mer frequency, TF over GST control)"
same,binding signal,ELK1,"1.22 fold enrichment (6-mer frequency, TF over GST control)"
same,binding signal,GABPA,"1.2 fold enrichment (6-mer frequency, TF over GST control)"
same,binding signal,ERG,"1.22 fold enrichment (6-mer frequency, TF over GST control)"
same,binding signal,ELF1,"1.27 fold enrichment (6-mer frequency, TF over GST control)"
same,binding signal,EHF,"1.32 fold enrichment (6-mer frequency, TF over GST control)"
same,binding signal,SPI1,"1.22 fold enrichment (6-mer frequency, TF over GST control)"
same,binding signal,SPIB,"1.3 fold enrichment (6-mer frequency, TF over GST control)"
same,binding signal,ELK3,"1.31 fold enrichment (6-mer frequency, TF over GST control)"
same,binding signal,FEV,"1.25 fold enrichment (6-mer frequency, TF over GST control)"
same,binding signal,ETV5,"1.26 fold enrichment (6-mer frequency, TF over GST control)"
same,binding signal,HSF1,"1.51 fold enrichment (6-mer frequency, TF over GST control)"
same,binding signal,SPIC,"1.25 fold enrichment (6-mer frequency, TF over GST control)"
same,binding signal,ELF4,"1.17 fold enrichment (6-mer frequency, TF over GST control)"
same,binding signal,ELK4,"1.31 fold enrichment (6-mer frequency, TF over GST control)"
same,binding signal,ETV2,"1.34 fold enrichment (6-mer frequency, TF over GST control)"
same,binding signal,ELF3,"1.32 fold enrichment (6-mer frequency, TF over GST control)"
same,binding signal,CRX,"1.76 fold enrichment (6-mer frequency, TF over GST control)"
same,binding signal,ETV1,"1.17 fold enrichment (6-mer frequency, TF over GST control)"
